Our source for the Potency values is PubChem BioAssay (Tox21).

Results filed as inconclusive are left out. A call without a number means that no potency is given here. The source made the active and inactive calls. Calls follow the shape of the full dose curve.

The target of this assay is Retinoic acid receptor RXR-alpha (Homo sapiens) (UniProt P19793). As to the kind of experiment: qHTS assay to identify small molecule agonists of the RXR signaling pathway (AID 1159527). Also: nearly all actives have a fitted effect of over 35% in size. Particulars: HEK293T RXRa-UAS-bla, beta-lactamase ratio, 16 h; series mostly up to 76.8 µM. In a few lines: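 GeneBLAzer RXR-alpha-UAS-bla HEK 293T cells in 2% charcoal-stripped FBS medium were exposed to compounds for 16 hr at 37 C in agonist mode. Beta-lactamase reporter read as 460/530 nm FRET ratio after 2 hr substrate loading.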
Retinoic acid receptor RXR-alpha (Homo sapiens), sequence (P19793 whole entry, looked up): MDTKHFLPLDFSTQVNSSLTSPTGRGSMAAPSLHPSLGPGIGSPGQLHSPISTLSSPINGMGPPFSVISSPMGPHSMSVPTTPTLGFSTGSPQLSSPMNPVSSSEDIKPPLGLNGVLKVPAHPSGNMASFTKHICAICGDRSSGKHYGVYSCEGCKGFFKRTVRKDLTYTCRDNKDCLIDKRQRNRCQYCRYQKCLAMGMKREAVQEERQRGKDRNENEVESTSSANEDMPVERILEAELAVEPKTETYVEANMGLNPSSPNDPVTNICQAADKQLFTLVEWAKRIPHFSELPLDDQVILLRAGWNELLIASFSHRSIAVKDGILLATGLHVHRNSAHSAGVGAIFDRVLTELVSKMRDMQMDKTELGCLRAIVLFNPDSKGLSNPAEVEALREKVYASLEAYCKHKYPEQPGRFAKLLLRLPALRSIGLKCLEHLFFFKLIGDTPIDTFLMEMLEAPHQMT
In general terms: Quantitative high-throughput screening tests each substance at several concentrations.
As to `CC(N)CN` (centres undefined), the Potency result was “inactive”.

`Cc1cc(OI)c(C(C)C)cc1-c1cc(C(C)C)c(OI)cc1C`: the Potency result is “inactive”.

For the compound `CCN(Cc1cccc(S(=O)(=O)O)c1)c1ccc(C(=C2C=CC(=[N+](CC)Cc3cccc(S(=O)(=O)[O-])c3)C=C2)c2ccccc2)cc1`, the Potency entry was “inactive”.

Consider `CC(C)CCCC(=O)O`, for which the Potency entry is “inactive”.

Consider `O=C(CS)OCCOC(=O)CS`, for which the Potency entry is “inactive”.

`O=C1OCCN1/N=C/c1ccc([N+](=O)[O-])o1`: the Potency result is “inactive”.

With `COC(OC)(C(=O)c1ccccc1)c1ccccc1`, the Potency result was “inactive”.

With `CC(C)C(OC(=O)c1ccccc1)C(C)(C)COC(=O)c1ccccc1` (centres undefined), the Potency result is “inactive”.

Turning to `CC[C@@H]([C@H](C)O)n1ncn(-c2ccc(N3CCN(c4ccc(OC[C@@H]5CO[C@@](Cn6cncn6)(c6ccc(F)cc6F)C5)cc4)CC3)cc2)c1=O`, the Potency result is “inactive”.

As for `CCCOCCOCCO`, the Potency entry is “inactive”.

Consider `O=C(CCCCCCC(=O)Nc1ccccc1)NO`, for which the Potency entry was “inactive”.

Turning to `CC(C)(O)c1ccccc1CC[C@@H](SCC1(CC(=O)O)CC1)c1cccc(/C=C/c2ccc3ccc(Cl)cc3n2)c1`, the Potency entry was “inactive”.

In the case of `O=Cc1c(Cl)cccc1Cl`, the Potency entry was “inactive”.

In the case of `CC#N`, the Potency result was “inactive”.
